Source: PubChem BioAssay (National Center for Advancing Translational Sciences (NCATS))
nsP2pro primary – inhibitors of chikungunya virus nsP2 protease. FRET peptide cleavage, nsP2pro, fluorescence 1 h. Potency, µM (titrated, usually from 24.9 µM), inactives show at the highest dose activity change, negative = inhibition, usual class: inhibitors. 1.1% of 31,000 active. AID 1964107; further: nearly all actives have a fitted effect of over 60% in size
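Recombinant nsP2pro (150 nM) was preincubated with compound 15 min at room temperature in 10 mM Tris-HCl pH 8.0, 0.01% Tween 20. Peptide 2 FRET substrate (2.5 uM) was then added and fluorescence read after 1 h. Seven-point series, up to 25 uM.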
nsP2 cell sec – secondary cell-based test for CHIKV nsP2 protease inhibitors; Potency, µM (doses to about 51.1 µM), inactives show top-dose activity change, negative = inhibition, usual class: inhibitors; 10% of 450 active; cell-based CHIKV nsP2 protease reporter assay; shares compounds with nsP2pro primary; further: nearly all actives have a fitted effect of over 70% in size
CHIKV NSP2 FL – full-length CHIKV NSP2 protease inhibition, selectivity. shares compounds with nsP2pro primary. Full-length CHIKV NSP2 protease enzymatic counterscreen. Potency, µM (titrated, usually from 50.7 µM), inactives show at the top dose activity change, negative = inhibition, most hits filed as inhibitors. 39% of 410 active; further: nearly all actives have a fitted effect of over 65% in size
Furin counter – selectivity counter-screen for CHIKV nsP2 protease inhibitors: human furin | shares compounds with nsP2pro primary | Recombinant human furin enzymatic counterscreen, fluorogenic substrate | Potency, µM (series often up to 50.6 µM), inactives show at the highest dose activity change, negative = inhibition, actives largely listed as inhibitors | 6% of 410 active
NS23 peptide cs – blocks CHIKV nsP2 protease cleavage of endogenous NS2/3 peptide. shares compounds with nsP2pro primary. Purified CHIKV nsP2 protease, endogenous NS2/3 peptide cleavage. Potency, µM (highest dose often 51 µM), without a hit: top-dose activity change, negative = inhibition, hits mostly inhibitors. 34% of 410 active. AID 1964103; further: nearly all actives have a fitted effect of over 55% in size
Papain counter – selectivity counter-screen for CHIKV nsP2 protease inhibitors: papain | 5% of 410 active | shares compounds with nsP2pro primary | Potency, µM (titrated, usually from 51 µM), inactives show top-dose activity change, negative = inhibition, usual class: inhibitors | purified papain protease activity, enzymatic inhibition | AID 1964104
Target sequence (P00784 whole entry, looked up): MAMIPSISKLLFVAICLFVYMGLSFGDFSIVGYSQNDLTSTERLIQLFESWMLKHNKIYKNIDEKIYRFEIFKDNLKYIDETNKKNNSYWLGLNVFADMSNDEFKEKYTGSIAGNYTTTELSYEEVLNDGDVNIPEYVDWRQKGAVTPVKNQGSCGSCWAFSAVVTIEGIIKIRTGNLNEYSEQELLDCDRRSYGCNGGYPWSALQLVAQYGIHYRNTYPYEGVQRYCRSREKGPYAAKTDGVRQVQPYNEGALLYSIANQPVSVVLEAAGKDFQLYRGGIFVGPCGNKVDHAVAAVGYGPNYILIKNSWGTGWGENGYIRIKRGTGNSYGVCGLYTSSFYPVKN
nsP2pro confirm – CHIKV nsP2 protease inhibition, confirmatory qHTS; shares compounds with nsP2pro primary; CHIKV nsP2 protease enzymatic activity, qHTS; Potency, µM (doses to about 25.5 µM), inactives show at the top dose activity change, negative = inhibition, most hits filed as inhibitors; 43% of 410 active; AID 1964105; further: nearly all actives have a fitted effect of over 75% in size
HCV NS3 4A cs – HCV NS3/4A protease inhibition, counterscreen. HCV NS3/4A protease biochemical counterscreen. shares compounds with nsP2pro primary. AID 1964106. Potency, µM (highest dose often 50.9 µM), hits mostly inhibitors. 20% of 410 active; further: nearly all actives have a fitted effect of over 55% in size
The depositor's hits bear a star; i = inactive; u = inconclusive; ! = not confirmed by another sample; [ ] = dose if it differs, or a comment. Shown is part of a subset that was picked to be rich in hits. The call rests on the fitted dose curve. On the % scale 0 is the no-effect control and ±100 the full control effect; potency means the concentration at half of the fitted maximal effect.

SMILES	nsP2pro primary	others
COc1cc(CC2(CCC(=O)N3CCC(Oc4cccc(F)c4)CC3)CCC(=O)N2)ccc1F (stereo not drawn)	1%
Cc1nc(C(=O)N2CCC[C@H]2Cc2nnc(-c3ccccc3)o2)c(-c2ccccc2F)s1	-4%
Cc1ccc(S(=O)(=O)c2ccc([N+](=O)[O-])cn2)cc1	0.35µM*	nsP2 cell sec=2.1µM*;CHIKV NSP2 FL=1.5µM*;Furin counter=12µM*;NS23 peptide cs=1.8µM*;Papain counter=-15%;nsP2pro confirm=0.56µM*;HCV NS3 4A cs=2.9µM*
O[C@@H]1C[C@@H](c2nnc3n2CCN(C2CCCCC2)C3)N(Cc2cccnc2)C1	-22%
Cc1ccc(NC(=O)c2cc3c(s2)CN(C2CC2)C3)cc1	-16%
C/C=C/c1cc(OC)c2c(c1)[C@@H](C)[C@@H](c1ccc(O)c(OC)c1)O2	11%
C[C@@H](N)C(=O)N1CCC2(CC1)CC(=O)N(Cc1cc(F)cc(F)c1)C2	2%
Cc1onc(-c2c(F)cccc2Cl)c1C(=O)N[C@@H]1C(=O)N2[C@@H]1SC(C)(C)[C@@H]2C(=O)O	-16%
Cc1ccsc1[C@@H]1CCN(Cc2ccc(-c3ccn[nH]3)o2)C[C@H]1O	3.5µM*	nsP2 cell sec=u;CHIKV NSP2 FL=u;Furin counter=0%;NS23 peptide cs=u;Papain counter=-3%;nsP2pro confirm=8µM*;HCV NS3 4A cs=u
Cc1cccc(-n2cnc3cc(C(=O)N4CCC(c5ccccc5)CC4)ccc32)c1	-2%
CCSc1ncc(Cl)c(C(=O)Nc2ccc(S(=O)(=O)N(C)c3ccccc3)cc2)n1	-12%
O=C1CCc2cc(S(=O)(=O)Nc3ccc4ccccc4c3)ccc2N1	i
O=C(Nc1cccc(NC(=O)c2ccc(Br)o2)c1)c1ccccc1	-11%
Cc1ccc(S(=O)(=O)N2CCc3nc4cc[nH]n4c(=O)c3C2)cc1C	i
C=C1CCC2C(C)(C)CC(O)CC2(C)C1CCC(C)CCOC(=O)CCC(=O)O (stereo not drawn)	28%[10 µM]
Nc1cc(F)ccc1NC(=O)/C=C/c1cnn(C/C=C/c2ccccc2)c1	-8%
C=CC(=O)N1C/C(=C\c2ccc([N+](=O)[O-])cc2)C(=O)/C(=C/c2ccc([N+](=O)[O-])cc2)C1	3.5µM*!	nsP2 cell sec=u;CHIKV NSP2 FL=u;Furin counter=-14%;NS23 peptide cs=2.9µM*;Papain counter=-14%;nsP2pro confirm=u;HCV NS3 4A cs=i
FC(F)(F)c1cc(-c2nc3ccccc3s2)cc(C(F)(F)F)c1	-5%
CCCCCCCC(=O)O	-5%
Oc1ccc(CNc2ccccc2Cl)c2cccnc12	-12%
CSc1ccc(CNc2ncnc3ccc(-c4c(C)noc4C)cc23)cc1	0%
CC1(C)CC[C@]2(C(=O)O[C@@H]3O[C@H](CO[C@@H]4O[C@H](CO[C@@H]5O[C@H](CO)[C@H](O)[C@H](O)[C@H]5O)[C@@H](O)[C@H](O)[C@H]4O)[C@@H](O)[C@H](O[C@@H]4O[C@H](CO)[C@@H](O)[C@H](O)[C@H]4O)[C@H]3O)[C@H](O)C[C@]3(C)C(=CCC4[C@@]5(C)CC[C@H](O[C@@H]6OC[C@@H](O)[C@H](O)[C@H]6O)[C@@](C)(C(=O)O)C5CC[C@]43C)[C@@H]2C1 (stereo partly drawn)	87%[5.1 µM]
CC[C@H](C)C(=O)O[C@H]1C[C@@H](C)C=C2C=C[C@H](C)[C@H](CC[C@@H]3C[C@@H](O)CC(=O)O3)[C@H]21	-13%
CCCS(=O)(=O)c1ncc(Cl)c(C(=O)N(Cc2ccccc2)Cc2ccco2)n1	5.6µM*	nsP2 cell sec=4.6µM*;CHIKV NSP2 FL=18µM*;Furin counter=-13%;NS23 peptide cs=6.5µM*;Papain counter=-1%;nsP2pro confirm=4.5µM*;HCV NS3 4A cs=u
C=C1[C@@H](C)[C@H]2[C@H](Cc3ccccc3)NC(=O)[C@]23OC(=O)/C=C/C(=O)CCC[C@@H](C)C/C=C/[C@H]3[C@@H]1O	2.5µM*	nsP2 cell sec=0.71µM*;CHIKV NSP2 FL=7.3µM*;Furin counter=-4%;NS23 peptide cs=8.2µM*;Papain counter=-12%;nsP2pro confirm=1.1µM*;HCV NS3 4A cs=0.37µM*
SMILES	nsP2pro primary	others
CC1(C)[C@@H](O)CC[C@]2(C)[C@H]3CC=C4[C@@H]5C[C@](C)(C(=O)O)CC[C@]5(C)CC[C@@]4(C)[C@]3(C)CC[C@@H]12	22%
FC(F)(F)c1ccc(N2CCN(C(=S)Nc3ccccn3)CC2)cc1	-14%
Cc1ccc(F)cc1C(=O)Nc1ccc(C(=O)N2Cc3cccn3Cc3ccccc32)c(Cl)c1	-9%
Cc1cc(SCc2sc(-c3ccc(C(F)(F)F)cc3)nc2C)ccc1OCC(=O)O	231%
O=C1CCCCCN1C1CCN(Cc2ccsc2)CC1	0%[39.2 µM]
O=C(O)c1ccc(OCCCOc2ccc(C(=O)O)cc2)cc1	3%
CN1CCN(C2=Nc3ccccc3Cc3ccccc32)CC1	-1%
COc1ccc(-c2ccc(NC(=O)c3cccs3)cn2)cc1	u	nsP2 cell sec=0%;CHIKV NSP2 FL=u;Furin counter=-4%;NS23 peptide cs=-15%;Papain counter=-4%;nsP2pro confirm=-6%;HCV NS3 4A cs=u
C=C(C(=O)O)C1CCC2(C)CCC(O)C(C)(O)C2C1 (stereo not drawn)	3%
C=C1C(=O)OC2CC3(C)C(O)C(=O)C=C(C)C3CC12 (stereo not drawn)	93%
Cc1cc2c(s1)c1cnn(Cc3cc(C(F)(F)F)ccc3F)c(=O)c1n2C	-5%
COCC1CN(C(C)=O)CC12CCN(C(=O)C1CC=CC1)CC2 (stereo not drawn)	0%
CC1=CC(=O)CC(C)(C)C1CCC(C)OC1OC(COC(=O)c2cc(O)c(O)c(O)c2)C(O)C(O)C1O (stereo not drawn)	14%[10 µM]
CC(C)C1(O[C@@H]2O[C@H](CO)[C@@H](O)[C@H](O)[C@H]2O)CC=C(CO)CC1 (stereo partly drawn)	50%
Cc1cc2c(s1)c1cnn(Cc3ccc(F)cc3Cl)c(=O)c1n2C	-11%
COc1cc(C2Nc3ccccc3C(=O)N2Cc2ccccc2)ccc1OCc1ccc(NC(C)=O)cc1 (stereo not drawn)	-21%
COc1cc(OC)c(C(=O)/C=C/c2ccccc2)c2c1C=CC(C)(C)O2	-13%
CCOC(=O)c1ccc(NC2SC(=O)N(Cc3cccc(C(=O)O)c3)C2=O)cc1 (stereo not drawn)	7.9µM*	nsP2 cell sec=-6%
CC(CCc1ccc(O)cc1)NCC(O)c1ccc(O)cc1 (stereo not drawn)	1%
